“And” between values parts separate entries of the source, which are not always exact repeats. Equal entries are not always repeated. Out of some 5,500 compounds screened, about 2,000 (36%) were called active. Another 18% or so got no clear call; they are omitted. No stated cut-off is given here; in the data, active means normalized growth mostly below about 0.91 (no sharp cut-off); inconclusive means no clear call, values can overlap the other calls; inactive means mostly above about 0.92. Some of the results follow.
Assay: chemical genetic growth profiling, strain panel (AID 1159580);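 further: tested at 20 µM; growth read once vehicle control cultures reached saturation at 30 °C; 1 = growth at the plate median or of vehicle wells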
Conditions: S. cerevisiae deletion strains, growth OD

Measured: normalized growth

CC(C)c1ccc2c(c1)CCC1C(C)(C(N)=O)CCCC21C (stereo unspecified)
active: locus YDL074C, strain BRE1, stronger effect = lower value 0.76 | locus YDL192W, strain arf1, stronger effect = lower value 0.831 | locus YDR137W, strain rgp1, stronger effect = lower value 0.679 | locus YDR392W, strain spt3, stronger effect = lower value 0.627 | locus YER155C, strain BEM2, stronger effect = lower value 0.89 | locus YER167W, strain BCK2, stronger effect = lower value 0.898 | locus YGL086W, strain mad1, stronger effect = lower value 0.894 | locus YGR229C, strain SMI1, stronger effect = lower value 0.654 | locus YHR079C, strain IRE1, stronger effect = lower value 0.848 | locus YHR142W, strain chs7, stronger effect = lower value 0.801 | locus YKL009W, strain mrt4, stronger effect = lower value 0.856 | locus YKR001C, strain vps1, stronger effect = lower value 0.78 | locus YLR039C, strain RIC1, stronger effect = lower value 0.569 | locus YLR113W, strain HOG1, stronger effect = lower value 0.78 | locus YLR262C, strain YPT6 (second series), stronger effect = lower value 0.734 | locus YLR262C, strain YPT6, stronger effect = lower value 0.498 | locus YLR330W, strain CHS5, stronger effect = lower value 0.909 | locus YLR342W, strain FKS1 (second series), stronger effect = lower value 0.645 | locus YLR371W, strain rom2, stronger effect = lower value 0.671 | locus YLR418C, strain cdc73, stronger effect = lower value 0.76 | locus YMR307W, strain GAS1, stronger effect = lower value 0.418 | locus YNL071W, strain lat1, stronger effect = lower value 0.916 | locus YNL233W, strain BNI4, stronger effect = lower value 0.792 | locus YNL298W, strain CLA4, stronger effect = lower value 0.887 | locus YNR052C, strain pop2, stronger effect = lower value 0.847 | locus YOR061W, strain CKA2, stronger effect = lower value 0.885 | locus YOR184W, strain ser1, stronger effect = lower value 0.703 | locus YPL051W, strain arl3, stronger effect = lower value 0.915
0.815 (active) and 0.881 (inactive): locus YHR030C, strain SLT2, stronger effect = lower value
inactive: locus YAL013W, strain DEP1, stronger effect = lower value 0.923 | locus YAL021C, strain ccr4, stronger effect = lower value 1.01 | locus YAL026C, strain drs2, stronger effect = lower value 0.916 | locus YAL030W, strain snc1, stronger effect = lower value 0.966 | locus YBL061C, strain skt5, stronger effect = lower value 0.951 | locus YBR009C, strain hhf1, stronger effect = lower value 0.947 | locus YBR021W, strain FUR4, stronger effect = lower value 1.02 | locus YBR023C, strain chs3, stronger effect = lower value 0.916 | locus YBR171W, strain sec66, stronger effect = lower value 0.952 | locus YBR229C, strain ROT2, stronger effect = lower value 0.983 | locus YBR231C, strain swc5, stronger effect = lower value 0.993 | locus YBR279W, strain paf1, stronger effect = lower value 0.992 | locus YCL011C, strain gbp2, stronger effect = lower value 0.941 | locus YCL016C, strain dcc1, stronger effect = lower value 0.94 | locus YCL029C, strain bik1, stronger effect = lower value 0.969 | locus YCL061C, strain MRC1, stronger effect = lower value 0.953 | locus YCL069W, strain vba3, stronger effect = lower value 0.969 | locus YCR088W, strain abp1, stronger effect = lower value 0.958 | locus YDL005C, strain med2, stronger effect = lower value 0.954 | locus YDL035C, strain GPR1, stronger effect = lower value 0.88 | locus YDL040C, strain nat1, stronger effect = lower value 0.976 | locus YDL101C, strain DUN1, stronger effect = lower value 0.946 | locus YDL134C, strain PPH21, stronger effect = lower value 0.898 | locus YDL185W, strain tfp1, stronger effect = lower value 0.991 | locus YDR001C, strain nth1, stronger effect = lower value 0.948 | locus YDR069C, strain doa4, stronger effect = lower value 0.989 | locus YDR101C, strain arx1, stronger effect = lower value 0.937 | locus YDR159W, strain sac3, stronger effect = lower value 0.895 | locus YDR162C, strain NBP2, stronger effect = lower value 0.872 | locus YDR195W, strain ref2 0.922 | locus YDR297W, strain sur2, stronger effect = lower value 0.968 | locus YDR318W, strain mcm21, stronger effect = lower value 0.931 | locus YDR334W, strain swr1, stronger effect = lower value 0.965 | locus YDR335W, strain msn5, stronger effect = lower value 0.976 | locus YDR388W, stronger effect = lower value 0.972 | locus YDR502C, strain sam2, stronger effect = lower value 0.926 | locus YEL003W, strain gim4, stronger effect = lower value 0.971 | locus YEL037C, strain rad23, stronger effect = lower value 0.973 | locus YEL061C, strain CIN8 (second series), stronger effect = lower value 0.96 | locus YEL061C, strain CIN8, stronger effect = lower value 0.962 | locus YER015W, strain faa2, stronger effect = lower value 0.982 | locus YER016W, strain bim1, stronger effect = lower value 0.967 | locus YER110C, stronger effect = lower value 0.995 | locus YER111C, strain swi4, stronger effect = lower value 0.936 | locus YER155C, strain BEM2 (second series), stronger effect = lower value 0.955 | locus YFR010W, strain ubp6, stronger effect = lower value 0.957 | locus YGL078C, strain dbp3, stronger effect = lower value 0.964 | locus YGL167C, strain pmr1, stronger effect = lower value 0.945 | locus YGL173C, strain kem1, stronger effect = lower value 0.951 | locus YGL227W, strain vid30, stronger effect = lower value 0.965 | locus YGL240W, strain doc1, stronger effect = lower value 0.963 | locus YGL248W, strain PDE1, stronger effect = lower value 0.926 | locus YGL253W, strain hxk2, stronger effect = lower value 0.951 | locus YGR135W, strain pre9, stronger effect = lower value 0.932 | locus YGR252W, strain gcn5, stronger effect = lower value 0.857 | locus YHR013C, strain ard1, stronger effect = lower value 1.09 | locus YHR027C, strain rpn1, stronger effect = lower value 0.979 | locus YHR079C, strain IRE1 (second series), stronger effect = lower value 0.974 | locus YHR094C, strain hxt1, stronger effect = lower value 1 | locus YHR129C, strain ARP1, stronger effect = lower value 0.941 | locus YHR200W, strain rpn10, stronger effect = lower value 0.945 | locus YIL066C, strain RNR3, stronger effect = lower value 0.902 | locus YIL073C, strain SPO22, stronger effect = lower value 0.833 | locus YIL125W, strain kgd1, stronger effect = lower value 0.939 | locus YIR030C, strain dcg1, stronger effect = lower value 0.97 | locus YJL092W, strain hpr5, stronger effect = lower value 0.956 | locus YJL095W, strain BCK1 (second series), stronger effect = lower value 0.966 | locus YJL115W, strain asf1, stronger effect = lower value 0.976 | locus YJL129C, strain trk1, stronger effect = lower value 0.905 | locus YJL134W, strain LCB3, stronger effect = lower value 0.983 | locus YJL154C, strain vps35, stronger effect = lower value 0.961 | locus YJL164C, strain tpk1, stronger effect = lower value 0.941 | locus YJL166W, strain qcr8, stronger effect = lower value 0.965 | locus YJL168C, strain set2, stronger effect = lower value 0.993 | locus YJL187C, strain SWE1 (second series), stronger effect = lower value 0.924 | locus YJL187C, strain SWE1, stronger effect = lower value 0.968 | locus YJR043C, strain POL32, stronger effect = lower value 0.941 | locus YJR066W, strain TOR1, stronger effect = lower value 0.936 | locus YKL068W, stronger effect = lower value 0.965 | locus YKL085W, strain MDH1 (second series), stronger effect = lower value 0.944 | locus YKL085W, strain MDH1, stronger effect = lower value 0.944 | locus YKL160W, strain elf1, stronger effect = lower value 0.952 | locus YKL190W, strain CNB1, stronger effect = lower value 0.969 | locus YKR026C, strain gcn3, stronger effect = lower value 0.969 | locus YKR091W, strain srl3, stronger effect = lower value 0.963 | locus YLL001W, strain dnm1, stronger effect = lower value 0.926 | locus YLL026W, stronger effect = lower value 0.976 | locus YLL041C, strain sdh2, stronger effect = lower value 0.96 | locus YLR027C, strain aat2, stronger effect = lower value 0.979 | locus YLR058C, strain SHM2, stronger effect = lower value 0.949 | locus YLR102C, strain apc9, stronger effect = lower value 0.986 | locus YLR221C, strain rsa3, stronger effect = lower value 0.916 | locus YLR258W, strain gsy2, stronger effect = lower value 0.966 | locus YLR268W, strain sec22, stronger effect = lower value 0.917 | locus YLR320W, strain mms22, stronger effect = lower value 0.911 | locus YLR342W, strain FKS1, stronger effect = lower value 0.946 | locus YLR357W, strain rsc2, stronger effect = lower value 0.952 | locus YLR370C, strain arc18, stronger effect = lower value 0.952 | locus YLR384C, strain iki3, stronger effect = lower value 0.954 | locus YML016C, strain PPZ1, stronger effect = lower value 0.977 | locus YML032C, strain rad52, stronger effect = lower value 0.954 | locus YML120C, strain ndi1, stronger effect = lower value 0.939 | locus YML124C, strain tub3, stronger effect = lower value 0.972 | locus YMR058W, strain fet3, stronger effect = lower value 0.958 | locus YMR078C, strain ctf18, stronger effect = lower value 0.984 | locus YMR125W, strain sto1, stronger effect = lower value 0.954 | locus YMR129W, stronger effect = lower value 0.952 | locus YMR205C, strain PFK2, stronger effect = lower value 0.894 | locus YMR223W, strain ubp8, stronger effect = lower value 0.929 | locus YMR231W, strain pep5, stronger effect = lower value 0.98 | locus YMR263W, strain SAP30, stronger effect = lower value 0.943 | locus YNL067W, strain RPL9B, stronger effect = lower value 0.935 | locus YNL128W, strain TEP1, stronger effect = lower value 0.925 | locus YNL183C, strain NPR1, stronger effect = lower value 0.9 | locus YNL209W, strain ssb2, stronger effect = lower value 0.974 | locus YNL248C, strain rpa49, stronger effect = lower value 0.942 | locus YNL250W, strain rad50, stronger effect = lower value 0.97 | locus YNL271C, strain bni1, stronger effect = lower value 0.951 | locus YNL307C, strain MCK1, stronger effect = lower value 0.942 | locus YNL322C, strain KRE1 (second series), stronger effect = lower value 0.937 | locus YNR049C, strain mso1, stronger effect = lower value 0.969 | locus YOL012C, strain htz1 1.06 | locus YOL147C, strain pex11, stronger effect = lower value 0.965 | locus YOR001W, strain rrp6, stronger effect = lower value 0.973 | locus YOR069W, strain VPS5, stronger effect = lower value 0.966 | locus YOR070C, strain gyp1, stronger effect = lower value 0.955 | locus YOR080W, strain dia2, stronger effect = lower value 0.964 | locus YOR083W, strain WHI5, stronger effect = lower value 0.917 | locus YOR106W, strain vam3, stronger effect = lower value 0.955 | locus YOR136W, strain idh2, stronger effect = lower value 0.962 | locus YOR144C, strain elg1, stronger effect = lower value 0.956 | locus YOR231W, strain MKK1, stronger effect = lower value 0.891 | locus YOR265W, strain rbl2, stronger effect = lower value 0.965 | locus YOR270C, strain vph1, stronger effect = lower value 0.984 | locus YOR290C, strain snf2, stronger effect = lower value 0.902 | locus YOR316C, strain cot1, stronger effect = lower value 0.983 | locus YPL078C, strain atp4, stronger effect = lower value 0.946 | locus YPL106C, strain sse1, stronger effect = lower value 0.93 | locus YPL240C, strain hsp82, stronger effect = lower value 0.966 | locus YPL241C, strain CIN2, stronger effect = lower value 0.98 | locus YPL256C, strain CLN2, stronger effect = lower value 0.838 | locus YPR119W, strain clb2, stronger effect = lower value 0.942 | locus YPR141C, strain kar3, stronger effect = lower value 0.968 | locus YPR163C, strain tif3, stronger effect = lower value 0.966 | locus YPR167C, strain met16, stronger effect = lower value 0.985 | strain wtn01, stronger effect = lower value 0.922
0.695 (active) and 0.911 (inactive): locus YJL095W, strain BCK1, stronger effect = lower value

— PubChem BioAssay AID1159580 (chemical genetic matrix, 2015)
